GAA glycogen mod: GAA glycogen-cleavage inhibition or activation; Potency, µM (doses to about 76.4 µM), for inactives: top-dose activity change, negative = inhibition, actives largely listed as inhibitors; P10253; recombinant GAA, glycogen substrate, Amplex Red glucose oxidase fluorescence; 300,000 tested, 0.38% active; AID 2100;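 also: potency is read from the fitted curve at half-maximal effect; 0% = full enzyme reaction and -100% = no-enzyme basal signal; the screen sought inhibitors and activators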
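Recombinant human enzyme (4 nM); glycogen substrate; 37 C, 40 min, pH 5.0. Readout: coupled glucose oxidase/Amplex Red fluorescence.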
GLA inh pH 4.5: blocks human alpha-galactosidase A at pH 4.5. P06280. activity change, negative = inhibition, % at 105 µM. 230,000 tested, under 10 active. purified enzyme, 4-MU-alpha-Gal fluorescence, pH 4.5;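 also: 0% = full activity with enzyme and -100% = basal without enzyme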
Target sequence (P06280 whole entry, looked up): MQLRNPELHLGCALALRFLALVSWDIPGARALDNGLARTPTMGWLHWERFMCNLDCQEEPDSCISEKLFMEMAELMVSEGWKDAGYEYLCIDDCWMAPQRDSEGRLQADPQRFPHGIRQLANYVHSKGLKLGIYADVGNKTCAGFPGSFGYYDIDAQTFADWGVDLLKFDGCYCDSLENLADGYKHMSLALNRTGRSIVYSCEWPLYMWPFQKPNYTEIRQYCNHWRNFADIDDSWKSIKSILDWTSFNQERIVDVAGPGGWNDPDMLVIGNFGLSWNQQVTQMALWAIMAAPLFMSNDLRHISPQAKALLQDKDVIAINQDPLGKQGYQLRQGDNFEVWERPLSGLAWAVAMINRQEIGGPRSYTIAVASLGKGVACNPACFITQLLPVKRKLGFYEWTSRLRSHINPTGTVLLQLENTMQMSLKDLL
GLA spleen mod: inhibitors or activators of human alpha-galactosidase in spleen homogenate | human spleen homogenate, 4MU-alpha-Gal fluorescence, 40 min | 240,000 tested, 0.008% active | Potency, µM (series often up to 80 µM), for the others: top-dose activity change, negative = inhibition, most hits filed as inhibitors | P06280;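 also: potency is read from the fitted curve at half-maximal effect; 0% = enzyme with vehicle and -100% = no enzyme basal signal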
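Human spleen homogenate (1 ug) was the enzyme source, with 4-methylumbelliferyl-alpha-D-galactopyranoside (1 mM final) in pH 5.0 citrate buffer with 0.01% Tween-20. Compounds were titrated; after 40 min at 37C, NaOH/glycine stop, 4-MU fluorescence read; AC50 from Hill fits.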
GAA inhib: alpha-glucosidase (human) inhibition; P10253; purified human GAA, 4-MU-alpha-glucoside fluorescence; Potency, µM (series often up to 76.9 µM), for inactives: top-dose activity change, negative = inhibition, usual class: inhibitors; 200,000 tested, 0.005% active;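 also: potency is read from the fitted curve at half-maximal effect; plate controls were uninhibited enzyme wells for no effect and no-enzyme background for full effect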
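Fluorescence at Ex 365/Em 440 nm from 4-methylumbelliferone reported enzyme activity after 20 min at room temperature. Reactions used 4 nM enzyme and 400 uM substrate at pH 5.0; curves fitted with the Hill equation.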
GAA spleen mod: inhibits or activates alpha-glucosidase in human spleen homogenate; human spleen homogenate, 4-MU-alpha-glucoside fluorescence; 240,000 tested, 0.006% active; AID 2112; Potency, µM (titrated, usually from 79.9 µM), for the others: top-dose activity change, negative = inhibition, most hits filed as inhibitors;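 also: potency is read from the fitted curve at half-maximal effect; 0% = enzyme with vehicle and -100% = no enzyme basal signal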
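Human spleen homogenate (1 ug) with 4-methylumbelliferyl-alpha-D-glucopyranoside (1 mM final) in 50 mM citrate/phosphate pH 5.0, 0.01% Tween-20; 40 min at 37 C. Stopped at pH 10; 4-MU fluorescence Ex 365/Em 440 nm; AC50 by Hill fit.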
N370S GC: inhibits or activates N370S mutant glucocerebrosidase | AID 2101 | 330,000 tested, 0.092% active | N370S GC spleen homogenate, 4MU-glucoside fluorescence | Potency, µM (series often up to 59.4 µM), without a hit: top-dose activity change, negative = inhibition, hits mostly inhibitors;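 also: potency is read from the fitted curve at half-maximal effect; 0% = full enzyme activity and -100% = no enzyme basal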
An asterisk follows results filed as active; ? = inconclusive; · = no result shown; [ ] = dose if it differs, or a comment. Rows were chosen to be rich in hits. Some 0.43% of all compounds tested hit in one or more screens of this group. Calls follow the shape of the dose curve; as a rule, active = well fitted curve in the direction sought with a large enough effect; inconclusive = small, poorly fitted or top-dose-only effect, or another doubt; inactive = no such curve, though single readings can be large; an effect the other way counts as inactive or inconclusive.

SMILES | GAA glycogen mod | GLA inh pH 4.5 | GLA spleen mod | GAA inhib | GAA spleen mod | N370S GC
O=C(Cn1cc(S(=O)(=O)c2ccccc2)c(=O)c2cc(Cl)ccc21)Nc1ccc2c(c1)OCO2 | -9%[76.3 µM] | · | · | · | · | ·
CCOC(=O)Nc1c(C(=O)OC)[nH]c2cc(OC)ccc12 | 2% | 0 | -10% | 10% | -8% | 27%
C/C(CC(=O)Nc1ccc(Cl)cc1C(F)(F)F)=N\NC(N)=S | ? | -3 | 7% | · | 4% | -2%
C#CCCCO/N=C1/C[C@@H](O)[C@@H](O)[C@@H]2[C@@H]3C(=O)N(c4cccc(Oc5ccccc5)c4)C(=O)[C@H]3CC[C@H]12 | · | · | -8%[17.5 µM] | · | 1%[17.4 µM] | -3%[12.8 µM]
CN1CCN(Cc2nc3ccccc3c(=O)n2Cc2nc(-c3ccc4ccccc4c3)cs2)CC1 | 13% | 3 | -3% | ? | -8% | 11µM*
Cc1ccc(S(=O)(=O)Nc2cc(Cl)c(O)cc2C)cc1 | 22µM* | -4 | -2% | -10% | 7% | 4%
O=c1cc(-c2ccc(F)cc2)[nH][nH]1 | -4% | 8 | -2% | -2% | 0% | -5%
Cc1ccc(-c2nc3cnccn3c2Nc2c(C)cccc2C)o1 | 3.5µM* | 9 | 0% | -11%[15.4 µM] | 0% | 11%
C#CCOCCOCCOCCNc1nc(N2CCN(C(=O)CCCCCCCCCCNC(=O)[C@H](CCCCN)n3cc(C)nn3)CC2)nc(N2CCN(C(=O)CCCCCCCCCCNC(=O)[C@@H]([C@H](C)CC)n3cc(CCCCCN)nn3)CC2)n1 | · | · | · | · | · | 18µM*
CN1CCc2cccc3c2[C@H]1Cc1ccc(O)c(O)c1-3 | 7.9µM* | 8 | 0% | 2%[15.4 µM] | 6% | -10%
Cc1ccc(O)c(NC(=O)c2cccc(NC(=O)c3ccco3)c2)c1 | 13µM* | 6 | 5% | -6% | 1% | -19%
COc1ccccc1NC(=S)N(CCCN1CCOCC1)Cc1cn(C)c2ccccc12 | -4% | 7 | -2% | -11% | -1% | ?
CC(C)(C)NC(=O)C(c1ccncc1)N(Cc1cccs1)C(=O)Cn1nnc(-c2cccs2)n1 (stereo not given) | 28µM* | -2 | 1% | -7% | -4% | 3%
CCN(C(=O)C(=O)Nc1ccc2nc3n(c(=O)c2c1)CCCCC3)c1ccc(F)cc1 | -2%[76.3 µM] | · | · | · | · | ·
N#Cc1cccc(CS(=O)(=O)c2nc3ccccc3s2)c1 | · | -2 | 5% | · | 2% | 3%
Oc1ccc(NC(=S)Nc2ccc(O)cc2)cc1 | 3.1µM* | 7 | 10% | -5% | 4% | ?
C#CCOCCOCCOCCNc1nc(N2CCN(C(=O)CCCCCCCCCCNC(=O)Cn3cc(CCCCCN)nn3)CC2)nc(N2CCN(C(=O)CCCCCCCCCCNC(=O)[C@H]([C@@H](C)CC)n3cc(CCCCN=C(N)N)nn3)CC2)n1 | · | · | · | · | · | 18µM*
Nc1n[nH]c2ccccc12 | 3.5µM* | -17 | -4% | -3% | -24% | 7%
CCOc1ccc(CCNC(=O)CCCc2nnc3n(CC(C)C)c(=O)c4sccc4n23)cc1 | 3%[76.3 µM] | · | · | · | · | ·
CCN1CCN(C(CC(C)C)c2nnnn2CS(=O)(=O)c2ccc(C)cc2)CC1 (stereo not given) | 9% | -4 | -10% | 6% | -2% | 22µM*
O=c1cc(-c2ccc(C3CCCCC3)cc2)[nH][nH]1 | 16µM* | 0 | 14% | -3% | 9% | 7%
NC(=O)Cc1c[nH]c2cccc(O)c12 | 10µM* | 7 | -2% | 1% | 4% | 9%
CCOC(=O)c1ccccc1NC(=O)Cn1c(=O)n(-c2cccc(C)c2)c(=O)c2c1c1cc(C)ccc1n2C | 13%[76.3 µM] | · | · | · | · | ·
N/N=c1\sc2ccccc2n1-c1ccccc1 | 20µM* | -19 | -11% | -3% | -7% | 5%
Cc1ccc(CC(Cc2nc3ccccc3[nH]2)c2nc3ccccc3[nH]2)cc1 (stereo not given) | · | -9 | 6% | · | -11% | -8%
SMILES | GAA glycogen mod | GLA inh pH 4.5 | GLA spleen mod | GAA inhib | GAA spleen mod | N370S GC
O=C1[C@H]2[C@H]3[C@H](O)[C@H](O)C/C(=N/OC[C@@H](O)COCc4ccco4)[C@H]3CC[C@@H]2C(=O)N1c1cccc(Oc2ccccc2)c1 | · | · | 1%[17.5 µM] | · | 0%[17.4 µM] | 6%[12.8 µM]
OC1(c2ccc(Cl)c(C(F)(F)F)c2)CCN(CCCC(c2ccc(F)cc2)c2ccc(F)cc2)CC1 | · | · | 11% | · | 12% | -9%
CCCCCCCC/C=C/CCCCCCCC(=O)NCCOP(=O)(O)O | · | · | 11% | · | -10% | ?
COC(=O)c1cc(NS(=O)(=O)c2cccc(Cl)c2)ccc1N1CCOCC1 | 2% | -4 | 9% | · | 10% | 2%
Cc1c(NC(=O)CN2CCN(c3ccc([N+](=O)[O-])cc3)CC2)c(=O)n(-c2ccccc2)n1C | 3% | -10 | -3% | -4% | -9% | -12%
O=C(CN1CCN(c2ccc(O)cc2)CC1)N1CCc2ccccc21 | 5µM* | · | · | · | · | -10%
Cc1ccc(S(=O)(=O)c2cnc(SCC(=O)Nc3ccccc3C(F)(F)F)[nH]c2=O)cc1C | -6%[76.3 µM] | · | · | · | · | ·
C/C(=C\C(=O)c1ccncc1)Nc1ccccc1O | 25µM* | -17 | 10% | -4% | -3% | -3%
O=C(CCC(=O)N1CCN(c2ccc(O)cc2)CC1)c1cccs1 | 11µM* | 8 | 4% | · | 0% | -6%
O=C1OCC(CO)(CO)N=C1NNc1cc(Cl)ccc1Cl | 8.9µM* | 0 | 1% | -10% | -5% | 3%
COc1cccc(CNn2c(-c3cccc(C)c3)nc3ccccc3c2=O)c1O | 31µM* | -1 | -9% | -1% | -8% | 8%
O=C(CSc1nc(-c2ccc(F)cc2)[nH]c1-c1ccccc1)NCC1CCCO1 (stereo not given) | -12%[76.3 µM] | · | · | · | · | ·
O=C1CC(c2ccccc2O)Oc2ccc(O)cc21 (stereo not given) | · | 0 | 1% | · | 7% | -5%
COc1ccc2c(c1)-c1c(sn(-c3ccc(OC)c(OC)c3)c1=S)C(C)(C)N2 | 22µM* | -2 | -14% | -10% | -3% | -3%
O=C(Nc1cc(-c2nc3ccccc3o2)ccc1Cl)c1sc2c([N+](=O)[O-])cccc2c1Cl | -4%[76.3 µM] | · | · | · | · | ·
CC(C)(C)n1nnnc1C(c1ccncc1)N1CCN(c2ccc(O)cc2)CC1 (stereo not given) | 18µM* | -2 | 6% | -1% | 4% | -12%
COC(=O)NC(/C(C(=O)OC)=C(\C)NCc1ccccc1)c1ccc(F)cc1 (stereo not given) | · | · | 18%[17.5 µM] | · | 7%[17.4 µM] | 1%[12.8 µM]

Compound activity as filed in PubChem BioAssay.
